Laboratory results reported in PubChem BioAssay AID1159580 (chemical genetic matrix, 2015).
Values joined by “and” are separate entries in the source; they are usually repeats but may differ in a detail not shown here. Equal entries are not always repeated. About 2,000 (36%) of roughly 5,500 compounds were called active. Roughly 18% stayed inconclusive and do not appear here. Cut-off read from the data, not from the text of the source: active = normalized growth mostly below about 0.91 (no sharp cut-off); inconclusive = no clear call, values can overlap the other calls; inactive = mostly above about 0.92. The list shows a part of the results.

Assay: chemical genetic growth profiling, strain panel (AID 1159580);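 note: tested at 20 µM; growth read once vehicle control cultures reached saturation at 30 °C; 1 = growth at the plate median or of vehicle wells; lower values mean less growth of the strain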
Conditions: S. cerevisiae deletion strains, growth OD

Measured: normalized growth

CNC(Cc1c[nH]c2ccccc12)C(=O)O (stereo not drawn)
inactive: locus YAL013W, strain DEP1, active compounds read low 0.988 | locus YAL021C, strain ccr4, active compounds read low 0.972 | locus YAL026C, strain drs2, active compounds read low 0.982 | locus YAL030W, strain snc1, active compounds read low 0.974 | locus YBL061C, strain skt5, active compounds read low 0.986 | locus YBR009C, strain hhf1, active compounds read low 0.976 | locus YBR021W, strain FUR4, active compounds read low 1 | locus YBR023C, strain chs3, active compounds read low 0.994 | locus YBR171W, strain sec66, active compounds read low 0.986 | locus YBR229C, strain ROT2, active compounds read low 0.959 | locus YBR231C, strain swc5, active compounds read low 1 | locus YBR279W, strain paf1, active compounds read low 0.997 | locus YCL011C, strain gbp2, active compounds read low 0.985 | locus YCL016C, strain dcc1, active compounds read low 0.976 | locus YCL029C, strain bik1, active compounds read low 0.996 | locus YCL061C, strain MRC1, active compounds read low 0.983 | locus YCL069W, strain vba3, active compounds read low 0.977 | locus YCR088W, strain abp1, active compounds read low 0.991 | locus YDL005C, strain med2, active compounds read low 0.975 | locus YDL035C, strain GPR1, active compounds read low 0.931 | locus YDL040C, strain nat1, active compounds read low 0.976 | locus YDL074C, strain BRE1, active compounds read low 0.981 | locus YDL101C, strain DUN1, active compounds read low 0.982 | locus YDL134C, strain PPH21, active compounds read low 0.972 | locus YDL185W, strain tfp1, active compounds read low 0.97 | locus YDL192W, strain arf1, active compounds read low 0.986 | locus YDR001C, strain nth1, active compounds read low 0.976 | locus YDR069C, strain doa4, active compounds read low 0.991 | locus YDR101C, strain arx1, active compounds read low 1.04 | locus YDR137W, strain rgp1, active compounds read low 1.01 | locus YDR159W, strain sac3, active compounds read low 0.986 | locus YDR162C, strain NBP2, active compounds read low 0.994 | locus YDR195W, strain ref2 0.944 | locus YDR297W, strain sur2, active compounds read low 0.99 | locus YDR318W, strain mcm21, active compounds read low 0.973 | locus YDR334W, strain swr1, active compounds read low 0.983 | locus YDR335W, strain msn5, active compounds read low 0.987 | locus YDR388W, active compounds read low 0.989 | locus YDR392W, strain spt3, active compounds read low 0.963 | locus YDR502C, strain sam2, active compounds read low 0.992 | locus YEL003W, strain gim4, active compounds read low 1 | locus YEL037C, strain rad23, active compounds read low 0.978 | locus YEL061C, strain CIN8 (second series), active compounds read low 0.976 | locus YEL061C, strain CIN8, active compounds read low 0.987 | locus YER015W, strain faa2, active compounds read low 0.986 | locus YER016W, strain bim1, active compounds read low 0.988 | locus YER110C, active compounds read low 0.99 | locus YER111C, strain swi4, active compounds read low 0.988 | locus YER155C, strain BEM2 (second series), active compounds read low 0.996 | locus YER155C, strain BEM2, active compounds read low 1 | locus YER167W, strain BCK2, active compounds read low 1.01 | locus YFR010W, strain ubp6, active compounds read low 0.988 | locus YGL078C, strain dbp3, active compounds read low 0.996 | locus YGL086W, strain mad1, active compounds read low 1.02 | locus YGL167C, strain pmr1, active compounds read low 0.971 | locus YGL173C, strain kem1, active compounds read low 0.996 | locus YGL227W, strain vid30, active compounds read low 0.988 | locus YGL240W, strain doc1, active compounds read low 1 | locus YGL248W, strain PDE1, active compounds read low 0.972 | locus YGL253W, strain hxk2, active compounds read low 0.995 | locus YGR135W, strain pre9, active compounds read low 0.973 | locus YGR252W, strain gcn5, active compounds read low 0.929 | locus YHR013C, strain ard1, active compounds read low 0.978 | locus YHR027C, strain rpn1, active compounds read low 0.982 | locus YHR030C, strain SLT2, active compounds read low 1 and 0.971 | locus YHR079C, strain IRE1 (second series), active compounds read low 0.991 | locus YHR079C, strain IRE1, active compounds read low 0.97 | locus YHR094C, strain hxt1, active compounds read low 0.979 | locus YHR129C, strain ARP1, active compounds read low 0.996 | locus YHR142W, strain chs7, active compounds read low 0.986 | locus YHR200W, strain rpn10, active compounds read low 0.986 | locus YIL066C, strain RNR3, active compounds read low 0.973 | locus YIL073C, strain SPO22, active compounds read low 0.977 | locus YIL125W, strain kgd1, active compounds read low 0.994 | locus YIR030C, strain dcg1, active compounds read low 0.997 | locus YJL092W, strain hpr5, active compounds read low 0.977 | locus YJL095W, strain BCK1 (second series), active compounds read low 0.981 | locus YJL095W, strain BCK1, active compounds read low 0.973 and 1.05 | locus YJL115W, strain asf1, active compounds read low 0.971 | locus YJL129C, strain trk1, active compounds read low 0.971 | locus YJL134W, strain LCB3, active compounds read low 0.985 | locus YJL154C, strain vps35, active compounds read low 0.986 | locus YJL164C, strain tpk1, active compounds read low 0.968 | locus YJL166W, strain qcr8, active compounds read low 0.99 | locus YJL168C, strain set2, active compounds read low 0.992 | locus YJL187C, strain SWE1 (second series), active compounds read low 0.971 | locus YJL187C, strain SWE1, active compounds read low 0.99 | locus YJR043C, strain POL32, active compounds read low 0.974
